Reference: the supplement of paper PMC13094657
± gives the standard deviation of the averaged measurements.
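Also: viability of the cells left after supernatant collection, read with Deep Blue dye added for 4 h, as absorbance at 570 nm minus 600 nm.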

These molecules were tested on MDA-MB-231 (assay: cell viability relative to vehicle unstimulated control (fraction); higher = more viable cells). Conditions: pre-treatment time: 18 h then 24 h IFNg/TNF.
Work on `CC(=O)OCC1=C[C@@H]2OC(=O)C3=CO[C@@H](O[C@@H]4O[C@H](CO)[C@@H](O)[C@H](O)[C@H]4O)[C@H]1[C@@H]32` [Asperuloside] (compound dose: 10 uM) yielded a cell viability of 0.983 ± 0.03. Work on `CC(C)=CCC[C@@](C)(O)[C@H]1CC[C@]2(C)[C@@H]1[C@H](O)C[C@@H]1[C@@]3(C)CC[C@H](O[C@@H]4O[C@H](CO)[C@@H](O)[C@H](O)[C@H]4O[C@@H]4O[C@H](CO)[C@@H](O)[C@H](O)[C@H]4O[C@@H]4OC[C@@H](O)[C@H](O)[C@H]4O)C(C)(C)[C@@H]3CC[C@]12C` [Notoginsenoside Ft1] (compound dose: 2 uM) yielded a cell viability of 0.899 ± 0.026. `CC(C)=CCC[C@@H](C)CCO` [(R)-Citronellol] (compound dose: 10 uM) gave a cell viability of 1.029 ± 0.0012. In the case of `COC(=O)C1=CO[C@@H](O[C@@H]2O[C@H](CO)[C@@H](O)[C@H](O)[C@H]2O)[C@H]2[C@@H]1[C@H](O)C[C@]2(C)O` [Shanzhiside methyl ester] (compound dose: 10 uM), the cell viability is reported as 1.007 ± 0.0034. `CC1=C2[C@@H](OC1=O)[C@H](O)[C@]13[C@H]4C[C@@H](C(C)(C)C)[C@]15[C@@H](OC(=O)[C@@H]5O)O[C@@]23C(=O)O4` [Ginkgolide K] (compound dose: 10 uM) showed a cell viability of 0.996 ± 0.15. Molecule `C=C1[C@@H]2CC[C@@H]3[C@](C2)(C(=O)[C@@H](O)[C@@H]2C(C)(C)[C@H]4CC(=O)[C@@]32CO4)[C@@H]1OC(C)=O` [Maoecrystal A] (compound dose: 10 uM) has a cell viability of 0.9322 ± 0.0011. Molecule `C=C(CCC=C(C)C)[C@H]1CC[C@]2(C)[C@@H]1[C@H](O)C[C@@H]1[C@@]3(C)CC[C@H](O)C(C)(C)[C@@H]3[C@@H](O[C@@H]3O[C@H](CO)[C@@H](O)[C@H](O)[C@H]3O)C[C@]12C` [Ginsenoside Rk3] (compound dose: 10 uM) has a cell viability of 0.96 ± 0.035. Molecule `C=C1CC[C@H]2C(=C)CC[C@H]3C(=C)C(=O)O[C@@H]3[C@@H]12` [Dehydrocostus Lactone] (compound dose: 10 uM) has a cell viability of 0.933 ± 0.08. Work on `CC12CCC(CC1=O)C2(C)C` (stereo not drawn) [Camphor] (compound dose: 10 uM) yielded a cell viability of 0.977 ± 0.016. `O=c1cc(-c2ccc(O)c(O)c2)oc2c([C@@H]3O[C@H](CO)[C@@H](O)[C@H](O)[C@H]3O)c(O)cc(O)c12` [Orientin] (compound dose: 10 uM) showed a cell viability of 0.922 ± 0.069. `C=C1CCC[C@]2(C)CC[C@@H](C(C)(C)O)C[C@@H]12` [Beta-Eudesmol] (compound dose: 10 uM) gave a cell viability of 1.077 ± 0.0077. In the case of `COc1ccc(-c2cc(=O)c3c(O)c(OC)c(O[C@@H]4O[C@H](CO[C@@H]5O[C@@H](C)[C@H](O)[C@@H](O)[C@H]5O)[C@@H](O)[C@H](O)[C@H]4O)cc3o2)cc1` [Pectolinarin] (compound dose: 10 uM), the cell viability is reported as 0.833 ± 0.26. `C=C[C@H]1[C@H](O[C@@H]2O[C@H](CO)[C@@H](O)[C@H](O)[C@H]2O)OC=C2C(=O)OCC[C@]21O` [Swertiamarin] (compound dose: 10 uM) was tested, and the cell viability was 0.9564 ± 0.0069. Work on `Cc1cc(O)cc(O[C@@H]2O[C@H](CO)[C@@H](O)[C@H](O)[C@H]2O)c1` [Orcinol glucoside] (compound dose: 10 uM) yielded a cell viability of 1.05 ± 0.027. Molecule `CC1CCC(C(C)C)C(O)C1` [(1R,2S,5R)-(-)-menthol] (compound dose: 10 uM) has a cell viability of 0.935 ± 0.035. For `CC(=O)OC1COC(OC2CCC34CC35CCC3(C)C(C6(C)CCC(C(C)(C)O)O6)C(O)CC3(C)C5CC(OC3OC(CO)C(O)C(O)C3O)C4C2(C)C)C(OC(C)=O)C1O` (stereo not drawn) [Isoastragaloside I] (compound dose: 10 uM), the cell viability was 0.983 ± 0.0057. `C[C@@H]1O[C@@H](O[C@H]2[C@H](OC(=O)[C@]34CCC(C)(C)C[C@H]3C3=CC[C@@H]5[C@@]6(C)C[C@H](O)[C@H](O[C@@H]7O[C@H](CO)[C@@H](O)[C@H](O)[C@H]7O)C(CO)(CO)[C@@H]6CC[C@@]5(C)[C@]3(C)C[C@H]4O)OC[C@H](O)[C@@H]2O)[C@H](O)[C@H](O)[C@H]1O[C@@H]1OC[C@@H](O)[C@H](O[C@@H]2OC[C@](O)(CO)[C@H]2O)[C@H]1O` [Platycodin D] (compound dose: 10 uM) showed a cell viability of 0.609 ± 0.21. `O=c1c(-c2ccc(O)cc2)coc2c([C@@H]3O[C@H](CO)[C@@H](O)[C@H](O)[C@H]3O)c(O)ccc12` [Puerarin] (compound dose: 10 uM) gave a cell viability of 0.944 ± 0.027.
